PubChem BioAssay (NCATS)
Inconclusive results are not listed. Activity calls are given as the source filed them. Unless noted, calls come from the whole dose curve.

Legend:
[1] = qHTS for Inhibitors of the Functional Ribonucleoprotein Complex (vRNP) of Lassa (LASV) Arenavirus: LASV Primary Screen - GLuc reporter signal (AID 1347082; calls by dose curve; tested in HEK293 reporter line; note: nearly all actives have a fitted effect of over 60% in size)
[2] = qHTS for Inhibitors of the Functional Ribonucleoprotein Complex (vRNP) of Lassa (LASV) Arenavirus: Viability assay - alamar blue signal for LASV Primary Screen (AID 1347083; calls by dose curve; tested in HEK293 reporter line; note: nearly all actives have a fitted effect of over 80% in size)
[3] = qHTS for Inhibitors of the Functional Ribonucleoprotein Complex (vRNP) of Lymphocytic Choriomeningitis Arenaviruses (LCMV): Viability assay - alamar blue signal for LCMV Primary Screen (AID 1347085; calls by dose curve; tested in HEK293 reporter line; note: nearly all actives have a fitted effect of over 80% in size)
[4] = target: Nucleoprotein (Lymphocytic choriomeningitis virus (strain Armstrong)) (UniProt P09992); test: qHTS for Inhibitors of the Functional Ribonucleoprotein Complex (vRNP) of Lymphocytic Choriomeningitis Arenaviruses (LCMV): LCMV Primary Screen - GLuc reporter signal (AID 1347086); note: nearly all actives have a fitted effect of over 70% in size
Nucleoprotein (Lymphocytic choriomeningitis virus (strain Armstrong)), sequence (P09992 whole entry, looked up): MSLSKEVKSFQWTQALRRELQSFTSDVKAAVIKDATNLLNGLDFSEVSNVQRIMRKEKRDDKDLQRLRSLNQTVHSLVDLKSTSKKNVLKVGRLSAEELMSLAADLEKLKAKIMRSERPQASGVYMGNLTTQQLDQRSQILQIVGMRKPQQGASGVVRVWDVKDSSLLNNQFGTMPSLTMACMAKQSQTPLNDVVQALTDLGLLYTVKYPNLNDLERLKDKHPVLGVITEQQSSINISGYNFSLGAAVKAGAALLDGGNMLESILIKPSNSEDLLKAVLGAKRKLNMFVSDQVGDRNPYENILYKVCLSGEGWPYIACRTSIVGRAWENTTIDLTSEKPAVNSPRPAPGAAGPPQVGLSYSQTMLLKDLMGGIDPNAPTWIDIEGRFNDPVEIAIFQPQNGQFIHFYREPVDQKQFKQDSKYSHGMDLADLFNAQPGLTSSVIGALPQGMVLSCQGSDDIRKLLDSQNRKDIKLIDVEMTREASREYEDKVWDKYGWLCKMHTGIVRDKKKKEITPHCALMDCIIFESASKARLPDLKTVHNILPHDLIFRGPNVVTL
% is set by controls: 0 for no effect and ±100 for the full control effect.
Note: series mostly up to about 57 µM.

C=CC(=O)CCCCC
inactive: Potency [1] | Potency [2] | Potency [3] | Potency [4]

C=C1CCC2[C@](C)(CO)C(O)CC[C@]2(C)C1CC=C1C(=O)OCC1O (stereo not given in full)
inactive: Potency [1] | Potency [2] | Potency [3] | Potency [4]

CCCCCCCCCCCCCCCCCCCCCCCCCCCCCC
inactive: Potency [1] | Potency [2] | Potency [3] | Potency [4]

CC(C)=CCC/C(C)=C/C(=O)O
inactive: Potency [1] | Potency [2] | Potency [3] | Potency [4]

CC1(C)Oc2cc3oc(=O)ccc3cc2C[C@@H]1O
inactive: Potency [1] | Potency [2] | Potency [3] | Potency [4]

OC[C@H]1O[C@@H](OC[C@H]2O[C@@H](O)[C@H](O)[C@@H](O)[C@@H]2O)[C@H](O)[C@@H](O)[C@@H]1O
inactive: Potency [1] | Potency [2] | Potency [3] | Potency [4]

COc1cc(C2C(c3ccccc3)C(c3cc(OC)cc(=O)o3)C2c2ccccc2)oc(=O)c1 (stereo not given)
inactive: Potency [1] | Potency [2] | Potency [3] | Potency [4]

CCCCCCCCC1OC1CCCCCCCC(=O)O (stereo not given)
inactive: Potency [1] | Potency [2] | Potency [3] | Potency [4]

C[N+](C)(C)CCOP(=O)([O-])OC[C@H](O)CO
inactive: Potency [1] | Potency [2] | Potency [3] | Potency [4]

C/C=C1\NC(=O)[C@H](C)NC(=O)[C@@H](NC(=O)[C@H](Cc2ccc(O)cc2)NC(=O)[C@@H](NC(=O)/C(C)=C/C)C(C)C)[C@@H](C)OC(=O)[C@H](CC(C)C)NC(=O)[C@@H](CCC(=O)O)NC1=O
inactive: Potency [1] | Potency [2] | Potency [3] | Potency [4]

C=C1C[C@@]23CC4C5[C@@]6(C)C[C@H](O)C[C@@]57C2[C@H](O)[C@@H]1[C@H](O)[C@H]3[C@H]7N4C6
inactive: Potency [1] | Potency [2] | Potency [3] | Potency [4]

Oc1ccc(C=Cc2cc(O)cc(O)c2)cc1
inactive: Potency [1] | Potency [2] | Potency [3] | Potency [4]

C=C1CC/C=C(\C)CC[C@@H]2[C@@H]1CC2(C)C
inactive: Potency [1] | Potency [2] | Potency [3] | Potency [4]

O=c1[nH]c(=O)c2ncn(C3OC(CO)C(O)C3O)c2[nH]1 (stereo not given)
inactive: Potency [1] | Potency [2] | Potency [3] | Potency [4]

C=C/C(=C/C(=O)C[C@H](C)C[C@@H](C)CC[C@H](O)[C@H](C)C(=O)C[C@@H](O)[C@H](C)[C@@H](C)OC(=O)C[C@@H](O)C1=C(C)C(=O)OC1=O)CC
inactive: activity change, negative = inhibition [1] -47.1% [at 11.5 µM] | activity change, negative = reduced viability [2] -113% [at 11.5 µM] | activity change, negative = lower viability [3] -114% [at 11.5 µM] | activity change, negative = inhibition [4] -83.6% [at 11.5 µM]

CC(C=O)Cc1ccc(C(C)C)cc1 (stereo not given)
inactive: Potency [1] | Potency [2] | Potency [3] | Potency [4]

CC1(C)CCC[C@]2(C)[C@H]3CCO[C@]3(C)CC[C@@H]12
inactive: Potency [1] | Potency [2] | Potency [3] | Potency [4]

CC1(C)C=Cc2c(c3ccccc3[nH]c2=O)O1
inactive: Potency [1] | Potency [2] | Potency [3] | Potency [4]

C[C@]12C=CC(=O)C=C1CC[C@@H]1[C@@H]2[C@@H](O)C[C@@]2(C)[C@@H]1CC[C@]2(O)C(=O)CO
inactive: Potency [1] | Potency [2] | Potency [3] | Potency [4]

CC1=CC(=O)/C(=C(/C)O)C(=O)O1
inactive: Potency [1] | Potency [2] | Potency [3] | Potency [4]

C[C@@]12CCC3[C@@](CCC4[C@@]3(C)CCC[C@@]4(C)C(=O)O)(CC1=O)C2 (stereo not given in full)
inactive: Potency [1] | Potency [2] | Potency [3] | Potency [4]

CC[C@H]1NC(=O)[C@@H](NC(=O)c2ncccc2O)[C@@H](C)OC(=O)[C@H](c2ccccc2)NC(=O)[C@@H]2CC(=O)CCN2C(=O)[C@H](Cc2ccccc2)N(C)C(=O)[C@@H]2CCCN2C1=O
inactive: Potency [1] | Potency [2] | Potency [3] | Potency [4]

CC(C)=CCCC(C)C=O (stereo not given)
inactive: Potency [1] | Potency [2] | Potency [3] | Potency [4]

COc1cc(C)cc(C(=O)O)c1C1=C(O)c2cccc(O)c2C(=O)C1=O
inactive: Potency [1] | Potency [2] | Potency [3] | Potency [4]

C=C[C@]1(C)C=C2C(=O)[C@@]3(O)OC(=O)[C@@]4(CCCC(C)(C)[C@H]34)[C@@]2(O)CC1
inactive: Potency [1] | Potency [2] | Potency [3] | Potency [4]

CC1=C2C(=O)C3C(CC=C4CC(O)CCC43C)C2CCC12OC1CC(C)CNC1C2C (stereo not given)
inactive: Potency [1] | Potency [2] | Potency [3] | Potency [4]

CNCCO
inactive: Potency [1] | Potency [2] | Potency [3] | Potency [4]

COc1cc2c(cc1OC)OC(C)(C)C=C2
inactive: Potency [1] | Potency [2] | Potency [3] | Potency [4]

O=C/C=C/c1ccc(O)cc1
inactive: Potency [1] | Potency [2] | Potency [3] | Potency [4]

COc1cc2c(cc1O)C(Cc1ccc(O)cc1)NCC2 (stereo not given)
inactive: Potency [1] | Potency [2] | Potency [3] | Potency [4]
